Inhibition data for 40 molecules are collected here from ChEMBL document CHEMBL3433997, “St. Jude Leishmania screening dataset” (2016).

The assay concerns the target Glucose transporter (Leishmania mexicana) (UniProt O61059). Description: ST_JUDE_LEISH: Cytotoxicity at 2uM final concentration against transgenic Leishmania Mexicana promastigotes LmGT2 that are glucose transport deficient and complemented with the L. Mexicana glucose transporter 2. Activity is measured by DNA content using SYBR green in vitro. Type of assay: functional.
As usually defined, the inhibition is the relative decrease from the control value, in per cent. In the case of `CC(C)(C)c1ccc(-c2ccccc2CNC(=O)c2cccc(O)c2)cc1`, the inhibition turned out to be 7.1%.

For `CCCCCCc1cc(OC)c(OC)cc1C(C)Nc1ccnc2cc(Cl)ccc12` (stereo not given), the inhibition was found to be 0.14%.

`Cc1cc(=O)c(-c2ccc(OCCSc3ccc(C(F)(F)F)cn3)cc2)c(C)[nH]1`: the inhibition was found to be 2.2%.

Turning to `Cc1ccc(NC(=O)NC2CCN(CCC(NC(=O)Cc3ccccc3)c3ccc(Cl)c(Cl)c3)CC2)cc1` (stereo not given), the inhibition is -3.14%.

Take `NC(=O)c1ccccc1Nc1nc(Nc2cc[nH]n2)ncc1Cl`: the inhibition came out at 7.47%.

Consider `COc1cc2nccc(Nc3ccc(NC(=O)c4ccc(C)cc4)c(O)c3)c2cc1OC`, for which the inhibition came to 2.92%.

As for `CN(CCO)Cc1ccc(-c2ccc(NS(=O)(=O)c3cccc4cccnc34)cc2)cc1`, the inhibition was 80.8%.

Consider `O=C(N[C@@H](CC1CCCCC1)C(=O)NC1CC1)c1ccc(O)c(-c2cccc(C(F)(F)F)c2)c1`, for which the inhibition came out at 3.88%.

As to `Cc1cccc2nc(-c3ccc(-c4cccc(NC(=O)c5cncn5C)c4)s3)[nH]c12`, the inhibition is -2.47%.

Turning to `CCN(CC)CCN(Cc1ccc(-c2ccc(C(F)(F)F)cc2)cc1)C(=O)Cn1c(CCc2cccc(F)c2F)cc(=O)c(C)c1C`, the inhibition is 3.62%.

Turning to `N#CCCN1CCN(Cc2ccc(-c3ccc(-c4nc5cc(F)ccc5[nH]4)s3)cc2)CC1`, the inhibition is 4.14%.

In the case of `COc1ccccc1NS(=O)(=O)c1cc(C(=O)Nc2ccc(N3CCOCC3)c(S(=O)(=O)Nc3ccccc3Cl)c2)ccc1Cl`, the inhibition turned out to be 0.88%.

Turning to `Nc1nccc2ccc(-c3ccc(NC(=O)Nc4cc(C(F)(F)F)ccc4F)cc3)cc12`, the inhibition is -0.4%.

For `O=C(NC1CC1)c1ccc(N2CCC(Cc3ccccc3)CC2)c([N+](=O)[O-])c1`, the inhibition worked out at 3.45%.

In the case of `Brc1cc(CNCCCNc2nc3ccccc3[nH]2)sc1Br`, the inhibition amounted to 6.32%.

For `O=C(NCCCCN1CCC(c2ccc3ccccc3c2O)CC1)c1ccc(-c2ccc(Cl)cc2)cc1`, the inhibition was 3.45%.

For `CCCCCCCN1CC[C@@H](C[C@H](N)Cc2ccnc3ccc(OC)cc23)[C@@H](CC)C1`, the inhibition came to 0.03%.

On to `COc1cc2nc(N[C@@H](CO)c3ccccc3)nc(NCc3ccccc3)c2cc1OC`, for which the inhibition amounted to 1.61%.

Consider `O=S(=O)(NCCN1CCCC1)c1cccc(-c2cccc(CNCc3ccccc3)c2)c1`, for which the inhibition was 11.7%.

With `Cc1[nH]c(C)c(-c2ccc(CCc3ccc(F)cc3F)cc2)c(=O)c1Cl`, the inhibition is -0.68%.

Turning to `Cc1cc(Nc2cccc(C#N)c2)nc(Nc2ccccc2C)n1`, the inhibition worked out at 52.3%.

Turning to `COc1cc(Cc2cnc(N)nc2N)cc(OCCCCc2ccc([N+](=O)[O-])cc2)c1OC`, the inhibition is 1.51%.

Turning to `CCCC(C)Nc1nc(C)cc(N[C@@H](CC(C)C)C(=O)NCc2cccc(F)c2)n1` (stereo not given in full), the inhibition is 3.7%.

`COc1ccc(C=Cc2cc(=N)c3ccccc3[nH]2)cc1Br`: the inhibition was 1.29%.

For the molecule `O=S(=O)(Nc1cccc(CCN2CCC(N3CCCCC3)CC2)c1)c1cccc(C(F)(F)F)c1`, the inhibition came out at 0.82%.

In the case of `Cc1cc(=O)c(-c2ccc(OCc3ccc(OC(F)(F)F)cc3)cc2)c(C)[nH]1`, the inhibition was determined as 2.08%.

On to `COC(=O)c1cc(/C(C)=N/Nc2nc3ccccc3[nH]2)ccc1O`, for which the inhibition stood at 1.77%.

`O=C(/C=C/c1ccc(Cl)c(Cl)c1)NCCCCCN1CCCC(C(=O)Nc2ccc(F)c(Cl)c2)C1` (stereo not given): the inhibition amounted to 4.87%.

In the case of `O=C(Nc1ccccc1)OCCOc1ccc(CC2SC(=O)NC2=O)cc1` (stereo not given), the inhibition turned out to be 2.23%.

As to `CC1=C(C(=O)Nc2ccc(Cl)cc2)C(c2ccncc2)n2nc(C(F)(F)F)nc2N1` (stereo not given), the inhibition was -2.29%.

With `COc1cc2nc(NCCc3ccccc3)nc(NCc3ccc(C#N)cc3)c2cc1OC`, the inhibition stood at 2.83%.

Turning to `COc1cc2nc(NCCCOC(C)C)n3nc(-c4ccccc4)nc3c2cc1OC`, the inhibition worked out at 7.73%.

As for `CN(C(=O)Nc1ccc(F)cc1)C1CCN(CCCCCNC(=O)/C=C/c2ccc(Cl)c(Cl)c2)CC1`, the inhibition is 2.01%.

In the case of `CCN(CCCN1CCCCC1)c1cc(C)nc(Nc2ccc(OC)cc2)n1`, the inhibition was -1.02%.

As for `Fc1ccc2c(NN=Cc3ccccc3)ccnc2c1`, the inhibition is -1.55%.

For the molecule `COc1cc(CNCCCCCCNCc2cc(OC)cc3ccccc23)c2ccccc2c1`, the inhibition turned out to be 10.4%.

As to `CC1(C)CNCc2cc(NC(=O)/C=C/c3ccc(Cl)cc3)ccc21`, the inhibition worked out at 2.38%.

Take `C=CCc1cc(C2CCN(CCCCNC(=O)c3ccc(-c4ccc(C#N)cc4)cc3)CC2)c(OCC(N)=O)c2c1CCCC2`: the inhibition turned out to be 3.22%.

Consider `CON(CCCN(C)C)C(=N)N`, for which the inhibition turned out to be 0.26%.

With `CCn1c(Sc2ccc(C#N)c([N+](=O)[O-])c2)nnc1-c1cccc(Cl)c1`, the inhibition is 11.8%.
